Screening data as filed in PubChem BioAssay.
Sampled rows, rich in hits. Any-hit rate of the full collection: about 2.6%.
STAT3 SMM: binders of human STAT3; Small molecule microarray, His-STAT3 binding, anti-His fluorescence; calls only; actives 0.2% (n = 17,000);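 active = compounds whose four printed spots each show fluorescence over background unusually high for their array block, chance value under 7%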
mut p53 react: re-activators of the mutant p53 pathway; AID 624151; actives 1.5% (n = 28,000); SW480 PUMA-promoter luciferase, p53 mutant reactivation; activation, % at 9.98 µM; in the data active = activation above about 52%
c-Myc SMM: binds human c-Myc on microarray. P01106. small molecule microarray, His-c-Myc binding, anti-His fluorescence. calls only. actives 1.5% (n = 17,000);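 active = spot fluorescence over background with P-value below 7% in all four replicate spots, showing protein binding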
p53 mut binder: binders of human mutant p53. calls only. actives 0.4% (n = 17,000). small molecule microarray binding, anti-GST fluorescence;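 active = compounds whose four printed spots each glow above background more than chance allows, each with a p-value under 7%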
NFkB binder: binders of human NF-kappa-B p105 | P19838 | Small molecule microarray, anti-His fluorescence binding | calls only | actives 1.3% (n = 17,000) | AID 624139;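 active = spot fluorescence over background significantly raised, with a chance value under 7% in all four replicate spots of the compound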;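 also: probe protein is his-tagged human p50 processed subunit at 1 µg/ml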
Target sequence (P19838 1-433 limits assumed): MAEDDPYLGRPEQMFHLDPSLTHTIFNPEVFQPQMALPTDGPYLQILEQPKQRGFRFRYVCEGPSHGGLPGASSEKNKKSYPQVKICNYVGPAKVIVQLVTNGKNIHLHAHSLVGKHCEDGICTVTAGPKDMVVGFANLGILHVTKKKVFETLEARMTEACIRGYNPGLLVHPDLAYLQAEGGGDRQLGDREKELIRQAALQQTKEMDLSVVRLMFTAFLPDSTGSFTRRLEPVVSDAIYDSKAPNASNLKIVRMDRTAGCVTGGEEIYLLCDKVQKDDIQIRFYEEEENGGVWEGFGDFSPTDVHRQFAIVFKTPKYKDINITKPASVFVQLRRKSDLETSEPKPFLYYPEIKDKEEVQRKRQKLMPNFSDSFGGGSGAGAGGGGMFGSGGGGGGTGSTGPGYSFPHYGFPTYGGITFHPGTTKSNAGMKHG
Numbers stand for hits; i = inactive; nt = no result given; + = active, no number.

SMILES	STAT3 SMM	mut p53 react	c-Myc SMM	p53 mut binder	NFkB binder
NS(=O)(=O)c1ccc(NC(=S)NCc2cccnc2)cc1	nt	i	nt	nt	nt
COc1ccc(-c2cc(=O)c3c(OC)c(OC)c(OC)c(OC)c3o2)cc1	i	i	i	i	i
C[C@H]1CN([C@@H](C)CO)S(=O)(=O)c2ccc(/C=C/c3ccccc3)cc2O[C@@H]1CN(C)C(=O)c1ccccc1	nt	i	nt	nt	nt
COc1cc2oc(-c3ccc(O)cc3)cc(=O)c2c(O)c1OC	i	i	i	i	i
C[C@@H]1CN([C@@H](C)CO)C(=O)c2cc(NC(=O)Nc3ccc4c(c3)OCO4)ccc2O[C@H]1CN(C)CC1CCCCC1	i	i	i	i	+
C[C@@H]1CN([C@@H](C)CO)C(=O)c2cc(NC(=O)c3ccncc3)ccc2O[C@@H](C)CCCCO[C@H]1CN(C)CC1CCCCC1	nt	i	nt	nt	nt
Cc1noc(C)c1NC(=O)Nc1ccc2c(c1)CC(=O)N([C@@H](C)CO)C[C@H](C)[C@H](CN(C)C(=O)NC(C)C)O2	i	i	i	i	i
C[C@H]1CCCCO[C@H](CN(C)S(=O)(=O)c2ccc(F)cc2)[C@@H](C)CN([C@@H](C)CO)C(=O)c2cc(NS(C)(=O)=O)ccc2O1	i	nt	i	i	i
N#Cc1ccc(NC(=O)c2ccc(Br)o2)cc1	nt	63.9	nt	nt	nt
O=C(CNC(=O)c1ccco1)Nc1cccc(C(F)(F)F)c1	nt	i	nt	nt	nt
C=CCOC(=O)[C@H]1[C@@H]2C(=O)O[C@@H](c3ccccc3)[C@@H](c3ccccc3)N2[C@@H](c2ccc(OCCOC(=O)[C@@H]3C[C@@H]4C(=O)N5CCC[C@H]5C(=O)N4[C@@H]3c3cccc(OCCO)c3)cc2)[C@]12C(=O)Nc1ccccc12	i	nt	i	i	i
Cc1noc(C)c1NC(=O)Nc1ccc2c(c1)C(=O)N([C@H](C)CO)C[C@H](C)[C@H](CN(C)C(=O)C1CCCCC1)OCCCC[C@H](C)O2	+	i	i	i	i
CCCN(C)C[C@@H]1OCCCC[C@@H](C)Oc2ccc(NC(=O)Nc3cccc4ccccc34)cc2C(=O)N([C@H](C)CO)C[C@@H]1C	i	nt	+	i	+
Cc1nonc1OCCNc1cc(N2CCOCC2)ccc1[N+](=O)[O-]	nt	i	nt	nt	nt
N#Cc1ccc(NC(=O)CCN2C(=O)c3ccccc3C2=O)cc1	nt	i	nt	nt	nt
C[C@H](CO)N1C[C@H](C)[C@H](CN(C)C(=O)Nc2ccc(F)cc2)Oc2ccc(NS(=O)(=O)c3ccc(Cl)cc3)cc2CC1=O	i	i	i	i	i
C[C@H]1CN([C@@H](C)CO)C(=O)CCCn2cc(nn2)CO[C@@H]1CN(C)S(=O)(=O)c1ccccc1	i	i	i	i	i
OC(CNCc1ccco1)c1ccccc1 (centres undefined)	i	i	i	i	i
C[C@@H]1O[C@@H](O[C@H]2[C@H](O[C@H]3[C@H](O)[C@@H](C(=O)O)O[C@@H](O[C@H]4CC[C@@]5(C)C(CC[C@]6(C)C5CC[C@]57OC[C@@]8(CCC(C)(C)CC85)[C@H](O)C[C@]76C)C4(C)C)[C@@H]3O[C@@H]3O[C@H](CO)[C@@H](O[C@@H]4OC[C@@H](O)[C@H](O)[C@H]4O)[C@H](O)[C@H]3O)O[C@H](CO)[C@H](O)[C@@H]2O)[C@H](O)[C@H](O)[C@H]1O (some centres undefined)	i	i	+	i	+
C[C@@H]1CN([C@@H](C)CO)C(=O)c2cc(NC(=O)c3ccncc3)ccc2O[C@@H](C)CCCCO[C@@H]1CN(C)C(=O)Nc1ccccc1	i	i	i	i	i
O=C(NCCCN1CCOCC1)C1CC(c2ccc(Cl)c(Cl)c2)=NO1 (centres undefined)	nt	i	nt	nt	nt
COc1cccc(NC(=O)N(C)C[C@H]2Oc3cc(-c4cccc(C(=O)N(C)C)c4)ccc3S(=O)(=O)N([C@H](C)CO)C[C@H]2C)c1	nt	i	nt	nt	nt
Cc1cc(C)c(C)c(OCC(=O)Nc2ccccc2C(N)=O)c1	nt	53.1	nt	nt	nt
COc1cc(-c2nc3ccccc3s2)cc(Br)c1OCC(=O)O	i	i	+	i	i
Cc1nnc(SCC(=O)c2ccc3c(c2)OCCO3)s1	nt	89	nt	nt	nt
SMILES	STAT3 SMM	mut p53 react	c-Myc SMM	p53 mut binder	NFkB binder
Cc1nn(CCCC(=O)O)c(C)c1[N+](=O)[O-]	i	i	+	i	i
Cc1noc(C)c1NC(=O)Nc1ccc2c(c1)C(=O)N([C@@H](C)CO)C[C@@H](C)[C@@H](CN(C)C(=O)C1CCCCC1)OCCCC[C@H](C)O2	i	i	+	i	i
CC(C)NC(=O)Nc1ccc2c(c1)C(=O)N([C@H](C)CO)C[C@@H](C)[C@H](CN(C)CC1CCCCC1)O2	nt	i	nt	nt	nt
NC(=O)CN1CCN(CCN2C(=O)c3cccc4cccc(c34)C2=O)CC1	i	74.5	i	i	i
Cc1cc(=O)oc2cc(NC(=S)NCc3ccccn3)ccc12	i	81	i	i	i
COc1ccc2nc(Nc3nc(C)c(CCC(C)C)c(=O)[nH]3)nc(C)c2c1	i	i	i	i	+
C[C@H](CO)N1C[C@H](C)[C@H](CN(C)C(=O)Nc2ccccc2)OCCCC[C@H](C)Oc2ccc(NC(=O)CCC(F)(F)F)cc2C1=O	i	i	i	i	+
Cn1cnnc1SCC(=O)c1ccc2c(c1)OCCO2	i	i	i	i	i
COc1ccc(-c2nc3ccccc3s2)cc1NC(=O)COc1ccc(Br)cc1	nt	79	nt	nt	nt
CC1(C)CC(=O)c2c(O)cc(OCC(=O)c3cccc([N+](=O)[O-])c3)cc2O1	nt	75	nt	nt	nt
Cc1ccc(NC(=O)CNC(=O)c2ccco2)cc1	i	58.8	i	i	i
C#CCN(CC=C(C)C)[C@H](CO)c1ccccc1	i	nt	i	i	i
C[C@@H]1CCCCO[C@@H](CN(C)C(=O)Nc2cccc3ccccc23)[C@H](C)CN([C@H](C)CO)C(=O)c2cc(NC(=O)c3ccncc3)ccc2O1	i	i	+	i	+
CO[C@@H]1CC(OC2CCC3(C)C(CCC45CCC(C6=CC(=O)OC6)C(C)(CCC43)C5=O)C2)O[C@H](C)[C@@H]1O[C@@H]1O[C@H](CO[C@@H]2O[C@H](CO)[C@@H](O)[C@H](O)[C@H]2O)[C@@H](O)[C@H](O)[C@H]1O (some centres undefined)	i	i	i	i	i
Cc1nonc1OCCNc1cc(N2CCCC2)ccc1[N+](=O)[O-]	nt	89	nt	nt	nt
Cc1cc(C(F)(F)F)c(C#N)c(SCC(=O)Nc2ccc(Cl)cc2)n1	i	124	i	i	i
O=C(CSc1ncnc2sc3c(c12)CCCC3)N1CCc2ccccc21	nt	i	nt	nt	nt
COc1ccc(OCCCSc2ncccn2)cc1	nt	126	nt	nt	nt
Cn1nnnc1SCC(=O)Nc1ccc(I)cc1	nt	78	nt	nt	nt
COc1ccc(CN(C)C[C@H]2Oc3ccc(NC(=O)Cc4ccccc4)cc3CC(=O)N([C@H](C)CO)C[C@@H]2C)cc1	i	i	i	i	i
C[C@@H]1CN([C@@H](C)CO)C(=O)c2cc(NC(=O)c3ccncc3)ccc2O[C@@H](C)CCCCO[C@@H]1CN(C)C(=O)Nc1cccc2ccccc12	+	i	i	+	i
CCOC(=O)CSc1ncnc2c1sc1nc3c(cc12)COC(C)(C)C3	nt	i	nt	nt	nt
CCOc1ccc(C)cc1S(=O)(=O)n1nnc2ccccc21	i	i	+	i	+
COC(=O)c1cc(-c2ccccc2)sc1NC(=S)NC(C)c1cc(OC)ccc1OC (centres undefined)	nt	i	nt	nt	nt
